Source: PubChem (The Scripps Research Institute Molecular Screening Center)
In the library only some 3.5% were active in any assay of this set; here they are far more common.
MITF primary = inhibitors of human MITF; AlphaScreen MITF homodimerization, bead proximity signal; inhibition, % at 2.6 µM; actives 0.91% (n = 650,000); in the data active = inhibition above about 50%;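 also: 0% = vehicle wells with protein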
FBW7 act = activators of human E3 ligase FBW7 | Q969H0 | actives 0.13% (n = 650,000) | AlphaScreen FBW7–phospho-cyclin E peptide binding, activator screen | normalized activity (activation), % at 26.1 µM; in the data active = normalized activity above about 1.9%;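 also: purified mutant Fbw7 with reduced substrate affinity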
GPR151 activ = activators of human GPR151. Q8TDV0. PathHunter beta-arrestin GPR151 cells, luminescence. activation, % at 11.2 µM. actives 1% (n = 650,000); in the data active = activation above about 4.9%;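 also: 0% = median of compound wells and 100% = cells with positive control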
Target sequence (Q8TDV0 whole entry, looked up): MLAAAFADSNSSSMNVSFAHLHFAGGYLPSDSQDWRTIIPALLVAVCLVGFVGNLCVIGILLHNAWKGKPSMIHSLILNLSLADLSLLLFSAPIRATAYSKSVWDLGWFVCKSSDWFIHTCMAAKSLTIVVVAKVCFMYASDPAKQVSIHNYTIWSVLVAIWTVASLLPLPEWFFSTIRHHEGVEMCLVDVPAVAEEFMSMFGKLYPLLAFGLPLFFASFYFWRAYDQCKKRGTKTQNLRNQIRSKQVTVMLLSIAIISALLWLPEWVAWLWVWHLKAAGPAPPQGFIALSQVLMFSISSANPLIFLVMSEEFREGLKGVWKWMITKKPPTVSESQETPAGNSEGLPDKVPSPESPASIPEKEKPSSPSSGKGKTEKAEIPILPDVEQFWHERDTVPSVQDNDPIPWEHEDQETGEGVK
TEAD-YAP block = TEAD-YAP interaction inhibition. inhibition, % at 9.12 µM. HEK-TIYL cells, TEAD-Gal4/YAP UAS-luciferase luminescence. actives 1.4% (n = 640,000); in the data active = inhibition above about 32%;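 also: 0% = median of test compound wells and 100% = reference inhibitor wells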
GPR151 conf act = human GPR151 activation, confirmation screen. shares compounds with GPR151 activ. GPR151 PathHunter beta-arrestin cells, luminescence, 90 min; % of EA-reagent control over plate median. activation, % at 11.2 µM. 6,700 tested, under 10 active. AID 1508609;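 active = mean percent activation across replicates above the confirmation screen cutoff of 4.91%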
GPR119 ag = GPR119 activation, counter-screen for GPR151 activators | activation, % at 11.2 µM | actives 0.3% (n = 6,700) | GPR119 PathHunter beta-arrestin cells, luminescence, 90 min; 0 = compound-well median, 100 = enzyme-acceptor control | shares compounds with GPR151 activ | AID 1508611;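 active = mean percent activation in the counterscreen above 29.09%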;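 also: counterscreen on off-target GPR119 to flag nonselective hits from the GPR151 activator screen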
The depositor's hits bear a star; . = no result shown.

SMILES	MITF primary	FBW7 act	GPR151 activ	TEAD-YAP block	GPR151 conf act	GPR119 ag
COC(=O)CSC1=C(C#N)C(c2ccccc2)C(C(=O)Nc2ccccc2)=C(C)N1 (stereo unspecified)	-5	0	5.7*	-8	-1	-4
CCSc1nc2c(c(=O)n1CCOC)SCC2	5	0	-1	-3	.	.
CC1CCCC(NC(=O)Cn2nnc(-c3ccccc3Br)n2)C1C (stereo unspecified)	1	0	1	-7	.	.
COc1ccc(N(CCCN2C(=O)c3cccc4cccc(c34)C2=O)C(=O)c2ccc([N+](=O)[O-])cc2Cl)cc1	-4	0	12*	5	0	0
COc1ccc(C(=O)Nc2c(C)cc(O)c(Cl)c2C)cc1	1	0	-1	4	.	.
c1cnc(N2CCC(Oc3cccc(-c4cccnc4)c3)CC2)nc1	18	0	-1	2	.	.
CCOc1ccc(-n2c(=S)sc3c(=O)n(-c4ccccc4C)c(SCC(=O)N4CCC(C)CC4)nc32)cc1	-4	0	0	4	.	.
Cc1ccc(N2C(=O)/C(=C/c3ccco3)C(=O)NC2=S)cc1	-15	0	1	-6	.	.
Cc1cccc(NC(=O)CSc2nnc(NC(=O)COc3ccc(Cl)cc3)s2)c1	1	0	6.5*	-6	-1	-5
O=C1CC(=O)Nc2cc(S(=O)(=O)NCC3COc4ccccc4O3)ccc2N1 (stereo unspecified)	6	0	5.0*	5	0	3
O=C(Nc1nc2n(n1)C(c1ccc(F)cc1)CC(c1ccccc1)N2)c1cccnc1 (stereo unspecified)	3	0	5.7*	13	0	4
CC(=O)Nc1ccccc1C(=O)C(=O)Nc1cccc(C(=O)NCCC2=CCCCC2)c1	9	0	-1	-6	.	.
O=c1[nH]c(=S)n(-c2ccc(F)cc2)c(O)c1C=NCc1ccc(F)cc1	-6	0	-1	9	.	.
CCCOc1ccc(N2C(=O)C3C(C2=O)C2(C)CC3(C)CC2=O)cc1 (stereo unspecified)	11	0	7.8*	-4	0	-11
C[C@@H]1CC[C@H]2C(=O)O[C@@H](COc3ccc(C(C)(C)C)cc3)CN2[C@H]1c1ccc(Br)cc1	12	0	5.3*	.	1	-11
CC(=O)CC(C)(C)S(=O)(=O)c1cccc([N+](=O)[O-])c1	14	0	2	-2	.	.
CC1=CC(C)(C)N(C(=O)CCl)c2cc(C)c(C)cc21	18	0	-4	9	.	.
COc1ccc2c(c1)OC(C)CN(CCC(=O)NCCc1nc(-c3ccccc3)n[nH]1)C2 (stereo unspecified)	0	0	-1	0	.	.
CSC1=NC(c2cccc([N+](=O)[O-])c2)C(C(=O)OC(C)C)=C(C)N1 (stereo unspecified)	4	0	5.1*	1	0	7
COc1cccc(-c2cnn3c(NCc4ccc5c(c4)OCO5)ccnc23)c1	8	0	0	5	.	.
O=C(COc1cccc(Cl)c1Cl)c1ccc[nH]1	0	0	9.9*	-9	0	-12
O=C(Nc1ccccc1)c1cc(N2CCN(c3ccccn3)CC2)nc2ccccc12	6	0	5.1*	5	0	0
CCCCN(CC)C(=O)/C=C/c1cc(OC)c(OC)c(OC)c1	-7	0	5.0*	-3	0	-6
c1ccc(CN2CCC(Nc3ncc(-c4cccs4)cn3)CC2)cc1	-3	0	6.8*	-10	0	4
COc1cccc([C@@H](C)Nc2nc3nonc3nc2N(C)C)c1	6	0	-1	12	.	.
CN1CCCC(OC(=O)c2cc(Br)ccc2Cl)C1 (stereo unspecified)	25	0	6.2*	0	-1	-1
COc1ccc(C2C(C#N)=C(N)Oc3n[nH]c(C)c32)c(OC)c1OC (stereo unspecified)	-6	0	0	-4	.	.
CC1(C)CC(=O)C2=C(C1)N(c1c(F)cccc1F)C(N)=C(C#N)C2c1ccccc1F (stereo unspecified)	-12	0	0	-4	.	.
CCOC(=O)C1=C(C)NC(=O)NC1c1ccc([N+](=O)[O-])cc1 (stereo unspecified)	1	1	1	1	.	.
CCN(c1cccc(C)c1)S(=O)(=O)c1ccc2[nH]cc(C(=O)N3CCN(c4ccccn4)CC3)c(=O)c2c1	-8	0	-2	2	.	.
